# D1 antag: blocks dopamine activation of the human D1 receptor | AID 504652 | P21728 | activity change, negative = inhibition, % at 10 µM | 360,000 tested, 3.2% active | HEK293 TREx D1 cells, calcium flux, dopamine EC80; stronger effect = lower value; in the data active means activity change below about -30%; further: on the % scale 0 is the no-effect control and ±100 the full control effect
# Target sequence (P21728 whole entry, looked up): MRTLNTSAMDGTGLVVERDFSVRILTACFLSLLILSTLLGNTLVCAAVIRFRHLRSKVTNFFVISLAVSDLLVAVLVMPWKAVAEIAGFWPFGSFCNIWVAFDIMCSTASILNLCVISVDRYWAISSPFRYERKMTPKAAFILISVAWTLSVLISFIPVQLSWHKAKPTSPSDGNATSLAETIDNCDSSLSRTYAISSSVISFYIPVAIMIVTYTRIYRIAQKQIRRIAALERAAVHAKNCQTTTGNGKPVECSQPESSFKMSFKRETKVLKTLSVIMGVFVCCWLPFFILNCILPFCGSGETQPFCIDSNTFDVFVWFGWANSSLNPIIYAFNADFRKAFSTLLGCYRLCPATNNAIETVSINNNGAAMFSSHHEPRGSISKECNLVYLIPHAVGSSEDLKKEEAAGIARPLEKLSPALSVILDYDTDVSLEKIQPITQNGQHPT
#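 HEK293 T-REx cells expressing inducible, force-coupled D1 receptor; no-wash Ca dye, 30–90 min RT. Cmpd → 180 s read at 1 Hz → EC80 DA → 180 s read.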
# D1 ag: human D1 receptor agonism | P21728 | HEK293 T-REx D1 cells, calcium flux, agonist mode | activation, % at 2 µM | 360,000 tested, 1% active | AID 504660; further: 0% is about no effect
#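 Tetracycline-induced HEK293 TREx D1 cells, force-coupled to calcium signalling, were dye-loaded with a no-wash calcium kit. Compound was pin-added after a 10 s baseline. Fluorescence was read kinetically at 1 cycle/s for 180 s, with calcium rises flagged as agonism.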
# TRHR enhancer: allosterically enhances the human TRH receptor | AID 493056 | enhancement, % at 2 µM | TRHR cells, fluo-8 calcium fluorescence, EC20 TRH enhancement | 360,000 tested, 0.66% active; in the data active means enhancement above about 30%; further: 0% is about no effect
#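 TRHR-expressing cells loaded with fluo-8 calcium dye were read kinetically (ex 480/em 530) during compound addition, then stimulated with an EC20 of TRH (10 nM final). Enhancement of the Gq-mediated intracellular calcium response was scored.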
# TRHR ag: activates the human TRH receptor | AID 493084 | P34981 | activation, % at 2 µM | TRHR cells, calcium flux fluo-8, FDSS agonist mode | 360,000 tested, 0.18% active; further: 0% is about no effect
#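 Agonist-mode FDSS calcium read (Ex 480/Em 530, 1 s cycles) in 1536-well TRHR cells with fluo-8 dye, after 10-cycle baseline and 23 nL compound addition; TRH at EC20 (10 nM final) added afterwards for the enhancer phase.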
# D1 PAM: human D1 dopamine receptor positive modulation; P21728; HEK293 TREx D1 cells, calcium flux, dopamine EC20 potentiation; potentiation, % at 10 µM; 360,000 tested, 0.036% active; in the data active means potentiation above about 30%; further: 0% is about no effect
# An asterisk follows results filed as active; . = no result given; ! = repeats disagree. Hits are enriched below; roughly 4.6% of the tested compounds scored in any of these assays. Unless noted, no stated cut-off is given here; in the data, active means activation above about 30%; inactive means the rest.
SMILES,D1 antag,D1 ag,TRHR enhancer,TRHR ag,D1 PAM
O=C(Nc1ccc(OCc2cc(=O)n3c4c(sc3n2)CCCC4)cc1)c1ccccc1,8.8,-0.3,1.0,-0.2,1.6
CC(C)C[C@H](N)c1cn([C@@H](CCCCN)C(=O)N2CCNCC2)nn1,0.4,0.0,31.3*,-0.3,2.5
Cc1cc(C)cc(NC(=O)C2CCN(S(=O)(=O)c3cccc(-c4noc(C)n4)c3)CC2)c1,6.4,4.6,-2.7,-0.1,0.7
COc1cccc(NC(=O)/C(C#N)=C/c2ccc(-c3ccc(C)cc3)o2)c1,-11.1,110.1*,8.4,33.6*,7.3
O=C(O)CCCCCNCc1ccncc1,-41.1*,1.5,-3.3,0.6,-10.0
CCN(CC)c1ccc(S(=O)(=O)N2CCOCC2)cc1NC(=O)CN1CCc2ccccc2C1,0.0,8.4,12.6,0.6,-12.2
CCOc1ccc(NS(=O)(=O)c2ccc(NC(=S)NC(C)=O)cc2)cc1,-10.6,94.6*,-5.5,5.4,-4.8
Nc1ccc2nc(SCC(=O)Nc3ccc(N4CCOCC4)c(Cl)c3)sc2c1,-33.8*,17.5,5.0,-1.5,-4.0
COc1ccc(NC2CCCN(C(=O)COc3ccc(Cl)cc3C)C2)cc1OC (configuration not stated),-9.1,1.7,-5.5,-0.2,-1.5
CCCNc1nc(Nc2ccc(C)cc2)nc(N2CCCC2)n1,-35.5*,4.6,19.5,1.0,-23.1
Cc1cc2oc(C(=O)Nc3ccc(S(=O)(=O)N4CCC(C)CC4)cc3)cc(=O)c2cc1C,15.3,2.8,5.4,-1.3,-2.6
CCOC(=O)CNc1ncc(C(F)(F)F)cc1Cl,19.7,4.2,1.0,0.4,-4.0
Cc1ccc(OCc2nnc(SCC(=O)N3c4ccccc4Sc4ccc(Cl)cc43)o2)cc1,-32.2*,0.7,3.3,0.3,2.2
Cc1ccccc1CNC(=O)C(=O)NCCC1CCCCN1S(=O)(=O)c1ccccc1 (configuration not stated),-3.0,5.1,-6.3,0.4,-4.4
COc1ccc(NC(=O)NCCCN2CCc3ccccc3C2)cc1,17.6,0.2,-4.2,-0.5,-7.6
Fc1ccc([C@@H]2Nc3ccccc3[C@@H]3C=CC[C@@H]32)cc1,0.5,3.2,-0.4,-0.4,-0.5
COc1ccc(-c2nc3scc(CCNS(=O)(=O)c4ccc5c(c4)OCCO5)n3n2)cc1OC,.,-2.4,-0.3,-0.3,1.0
Cn1c(=O)n(C)c2cc(NS(=O)(=O)c3ccccc3[N+](=O)[O-])ccc21,-8.6,3.9,2.3,0.3,-2.4
CCn1cc([N+](=O)[O-])c(C(=O)N2N=C(c3cccc4ccccc34)CC2c2ccccc2O)n1 (configuration not stated),11.8,0.4,-8.5,0.3,12.1
Cc1ccc(C)c(N2CCN(CCCNC(=O)c3ccc4nc(C(C)C)oc4c3)CC2)c1,-12.9,27.6,-1.2,-0.3,-3.9
O=C(O)Cc1nnc(-c2cc3ccccc3[nH]2)s1,-36.6*,0.5,1.3,1.0,8.6
CSc1cccc(NC(=O)C2CCN(c3ncnc4c3nc3n4CCCCC3)CC2)c1,4.3,0.0,2.5,-0.6,-1.2
CC(=O)Nc1ccc(S(=O)(=O)N2CCN=C2SCc2ccc(C)cc2)cc1,-41.2*,23.1,16.1,0.6,-2.8
CCOc1ccc(NC(=S)N(CCCN2CCCC2)Cc2cccn2Cc2ccc(Cl)cc2)cc1,-47.8*,3.9,-7.7,0.5,-14.5
COc1ccc(-c2cn3cccc(C)c3n2)cc1F,-37.5*,4.3,-2.8,1.3,8.6
O=c1oc2ccccc2cc1-c1nc2ccccc2o1,-4.3,1.5,8.4,-0.8,-10.1
CC(C)CC1N=C2c3ccccc3N=C(SCC(=O)NCCc3ccc(Cl)cc3)N2C1=O (configuration not stated),6.2,-0.5,-0.2,-1.3,0.1
